# Experimental data: PubChem BioAssay AID1053119 (Broad Institute, 2014)
# Measured potencies and affinities stand elsewhere. Results filed as inconclusive are left out. The source made the active and inactive calls.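 Rule for the calls: active = signal loss from cell killing with fitted potency at or below twice the top valid dose; inconclusive = flat drop of 30 to 70%, or unreliable curve fit; inactive = opposite direction, flat within 30%, or weaker potency.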
# Experiment: viability loss in A549 lung cancer cells – cell-based, cherry-picks, 26 µM top dose, cytotoxicity control, dose response (AID 1053119);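 note: 0% = neutral control wells and -100% = 10 µM mitoxantrone wells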
# Details: CellTiter-Glo ATP luminescence, 72 h; series mostly up to 26 µM; activity change, negative = cytotoxicity: at the top concentration
row,Structure (SMILES),"activity change, negative = cytotoxicity"
1,CCOC(=O)c1cnc(SCc2nc(N)nc(Nc3ccc(OC)cc3)n2)nc1N,-4.98% (inactive)
2,COc1cccc(CNC(=O)CCc2nnc3ccc(NCCCN4CCCC4=O)nn23)c1,-2.93% (inactive)
3,N#Cc1ccc(-c2ccc3c(c2)[C@@H]2[C@@H](CCN2S(=O)(=O)c2cccc(F)c2)[C@H](CO)N3)cc1,-4.73% (inactive)
4,COC(=O)C[C@H]1CC[C@@H]2[C@H](COc3ccc(NC(=O)Cc4cccs4)cc3C(=O)N2C)O1,2.92% [at 23.5 µM] (inactive)
5,CC1(C)Cc2c(C#N)c(SCC(=O)c3ccccc3)nc(N3CCOCC3)c2CS1,5.56% (inactive)
6,Cc1cccc(NC(=O)c2ccc(S(=O)(=O)N3CCCCC3)cc2)n1,-1.35% (inactive)
7,C[C@H](CO)N1C[C@H](C)[C@H](CN(C)C(=O)c2cccc(F)c2)Oc2ncc(-c3ccccc3)cc2C1=O,-4.04% (inactive)
8,Cc1ccc(-c2nc3ncccc3o2)cc1NC(=O)c1ccco1,-0.724% (inactive)
9,CC(C)NC(=O)N(C)C[C@H]1Oc2ccc(NC(=O)CCN3CCOCC3)cc2C(=O)N([C@H](C)CO)C[C@@H]1C,3.85% (inactive)
10,C[C@@H]1CN([C@H](C)CO)C(=O)c2cc(NC(=O)CCCN(C)C)ccc2O[C@H]1CN(C)Cc1ccc(-c2ccccc2)cc1,-1.25% (inactive)
11,COC(=O)c1c(NC(=O)CN2CCN(c3ccccc3Cl)CC2)sc(C)c1C,-11.6% (inactive)
12,C[C@H]1CN([C@@H](C)CO)C(=O)c2cc(NC(=O)C3CCCCC3)ccc2O[C@H]1CN(C)Cc1ccc(-c2ccccc2)cc1,-12.8% (inactive)
13,Cc1cc(C)c(S(=O)(=O)Nn2cnnc2)c(C)c1,-12.4% (inactive)
14,O=c1c2cc(N3CCOCC3)ccc2[nH]c(=S)n1Cc1ccc(Cl)cc1,0.921% (inactive)
15,COc1ncccc1C(=O)NC1CCCc2c1cnn2-c1ccc(C)c(C)c1 (stereo not drawn),-11.4% (inactive)
16,O=C(CC1Nc2ccccc2NC1=O)Nc1ccc2c(c1)OCO2 (stereo not drawn),-10.1% (inactive)
17,Cc1c(NC(=O)c2ccc3nsnc3c2)cccc1[N+](=O)[O-],-0.314% (inactive)
18,Nc1c(C(=O)NCc2ccco2)nnn1Cc1ccccc1,-6.95% (inactive)
19,O=S(=O)(c1cccc(F)c1)N1CC[C@H]2[C@H](CO)Nc3ccc(-c4cccc(F)c4)cc3[C@H]21,-1.9% (inactive)

row,Structure (SMILES),"activity change, negative = cytotoxicity"
1,COc1ccccc1CC(=O)OC(C)C(=O)Nc1ccc(S(=O)(=O)N2CCCCC2)cc1 (stereo not drawn),24.9% (inactive)
2,O=C(NCCS(=O)(=O)N1CCN(c2ccc(F)cc2)CC1)c1ccc(Br)o1,-7.54% (inactive)
3,CO[C@H]1CN(C)C(=O)c2cc(NC(=O)Nc3ccc(Cl)c(Cl)c3)ccc2OC[C@@H](C)NC[C@H]1C,-12.1% (inactive)
4,C[C@H](O)C#Cc1ccc2c(c1)O[C@H](CN(C)C)[C@@H](C)CN([C@@H](C)CO)S2(=O)=O,4.25% (inactive)
5,Cc1cc(C)n2ncc(C(=O)NCc3ccc(Cl)cc3)c2n1,-3.99% (inactive)
6,O=C(c1cccnc1)N1C[C@H]2[C@@H](c3ccccc31)[C@H](CO)N2CC1CCCC1,-2.73% [at 23.5 µM] (inactive)
7,COCC(=O)Nc1ccc2c(c1)C(=O)N(C)[C@@H]1CC[C@@H](CC(=O)NCc3ccccc3Cl)O[C@@H]1CO2,-6.21% [at 23.5 µM] (inactive)
8,COCC(=O)Nc1ccc2c(c1)C(=O)N(C)[C@@H]1CC[C@H](CC(=O)NCc3ccccc3Cl)O[C@H]1CO2,1.18% (inactive)
9,COC(=O)C[C@H]1CC[C@H]2[C@@H](COc3ccc(NC(=O)Cc4cccs4)cc3C(=O)N2C)O1,4.07% (inactive)
10,CCOC(=O)c1nnn(-c2ccc(OC)cc2)c1N,-2.2% (inactive)
11,CO[C@H]1CN(C)C(=O)c2cc(NC(C)=O)ccc2OC[C@@H](C)N(C(=O)CN2CCOCC2)C[C@H]1C,-2.74% (inactive)
12,C[C@H](CO)N1C[C@H](C)[C@H](CN(C)C)Oc2cc(C#C[C@@H](C)O)ccc2S1(=O)=O,14.3% (inactive)
13,OC(CNC1CCCc2ccccc21)COc1c(Cl)cccc1Cl (stereo not drawn),-13.4% (inactive)
14,Cc1cccc(NC(=O)c2ccc(C3SCC(=O)N3CCc3ccccc3)cc2)c1 (stereo not drawn),-0.187% (inactive)
15,COc1ccc([N+](=O)[O-])cc1NS(=O)(=O)c1ccc(C(=O)N2CCCC2)cc1,-5.09% (inactive)
16,COc1ccccc1CNc1nc(NCc2cnc(C)cn2)c2sccc2n1,0.101% (inactive)
17,COCC(=O)Nc1ccc2c(c1)C(=O)N(C)[C@H]1CC[C@H](CC(=O)NCc3ccccc3Cl)O[C@@H]1CO2,-12% [at 23.5 µM] (inactive)
18,C[C@H](CO)N1C[C@H](C)[C@@H](CN(C)Cc2ccc(-c3ccccc3)cc2)Oc2ccc(NC(=O)CCCN(C)C)cc2C1=O,-1.63% (inactive)
19,CO[C@H]1CN(C)C(=O)c2ccc(NC(=O)Nc3cc(Cl)cc(Cl)c3)cc2OC[C@H](C)NC[C@@H]1C,-0.958% [at 8 µM] (inactive)
